Screens deposited in PubChem by several laboratories.
Compounds with a hit are over-represented: about 2.1% of the library has one in this group of screens.
HIF-2a inh = HIF-2a inhibition; 786-0 RCC cells HIF-2a reporter, luciferase luminescence, overnight; inhibition, % at 18.8 µM; 360,000 compounds, 0.72% hits; AID 624352;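 active = inhibition of the luminescence signal of 40% or more relative to plate controls, in a single-dose primary screen at 18.75 µM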
CF NFkB inh = blocks PAF-induced NF-kB reporter in cystic fibrosis cells; 360,000 compounds, 0.86% hits; AID 588850; KKLEB NF-kB-GFP reporter, GFP fluorescence overnight; inhibition, % at 5 µM;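 active = at least 50% inhibition at 5 µM, scaled per plate between neutral and stimulator controls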;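 note: PAF is a Pseudomonas aeruginosa culture filtrate used as stimulus; plate controls were PAF-stimulated DMSO wells for no effect and unstimulated DMSO wells for full effect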
PAX8 reporter = PAX8 transcriptional activity inhibition | inhibition, % at 12.6 µM | RMG-I TPO-luciferase reporter, SteadyGlo, 24 h | 360,000 compounds, 1.2% hits;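 active = mean replicate inhibition at least 60% with every replicate also reaching 60%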;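 note: luciferase light reporting Pax8 driven TPO promoter activity; plate controls were median of neutral control wells for no effect and mitoxantrone controls for full effect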
EWS-Fli block = inhibitors of EWS/Fli oncoprotein transcriptional activity | A673 NR0B1-luciferase reporter, viability-normalised | inhibition, % at 12.6 µM | 350,000 compounds, 0.67% hits;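 active = mean inhibition of at least 50% after viability correction, with every replicate also passing that limit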;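 note: firefly luciferase signal divided by Alamar Blue viability fluorescence both relative to DMSO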
KKLEB tox = CF airway cell cytotoxicity counter-screen. KKLEB CF airway cells viability, ATPlite luminescence, overnight; hits give low values; cells stimulated with P. aeruginosa culture filtrate. activity change (cytotoxicity), % at 5 µM. 360,000 compounds, 0.36% hits. AID 602141;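 active = corrected activity change at or below -50% at 5 µM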
CF NFkB inh conf = CF NF-kB inhibition confirmation, single concentration; AID 602472; shares compounds with CF NFkB inh; KKLEB CF airway cells, PAF-induced NF-kB-GFP fluorescence, overnight; 1,300 compounds, 64% hits; inhibition, % at 5 µM; in the data active = inhibition above about 40%;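 note: stimulus PAF is a Pseudomonas aeruginosa filtrate and not platelet activating factor; plate controls were DMSO wells with stimulus for no effect and unstimulated DMSO wells for full effect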
* marks the source's active call; other numbers are inactive results; ? = inconclusive; · = no result shown; ! = not confirmed by another sample.

SMILES	HIF-2a inh	CF NFkB inh	PAX8 reporter	EWS-Fli block	KKLEB tox	CF NFkB inh conf
Cc1ccc2c(c1)C(=O)N1[C@H]3c4cc(Cl)ccc4OC[C@@H]3[C@H](c3ccccc3)[C@]1(C)C(=O)N2	20	31	4	52*	-10	·
C=CCn1c(O)c(C2=c3ccccc3=NC2=O)c2ccccc21	45*	29	-18	47	-10	·
O=c1c2ccccc2nnn1CSc1ncnc2ccccc12	-3	66*	·	·	-36	41*
CC1CCN(CCc2nc3cc(NS(=O)(=O)c4ccc(F)cc4)ccc3n2C)CC1	20	14	56	·	3	·
COc1cc2c(O)c3c(c(-c4ccc5c(c4)OCO5)c2cc1OC)C(=O)OC3	-6	76*	·	·	-73*	·
CC(=O)Oc1ccc(N(C(C)=O)S(=O)(=O)c2ccc(Cl)cc2)c2ccccc12	23	86*	26	-10	-12	70*
Cc1c(CC(=O)NCCC(=O)O)c(=O)oc2cc3oc4c(c3cc12)CCCC4	17	-13	-2	9	-3	·
C[C@H](CO)N1C[C@H](C)[C@H](CN(C)Cc2cncnc2)Oc2ncc(-c3cccc(C#N)c3)cc2C1=O	·	·	·	-11	·	·
CCCNC(=O)C[C@@H]1CC[C@H]2[C@@H](COc3ccc(NC(=O)c4cccc(Cl)c4)cc3C(=O)N2C)O1	·	·	4	2	·	·
COc1ccccc1Cc1c(-c2ccco2)nc2c(C)cc(Br)cn12	93*	66*	·	·	-46	-254
O=C(Nc1cccc2[nH]ncc12)c1ccc(F)cc1	-96	79*	-101	·	0	93*
C/C(=N/Nc1ccccc1[N+](=O)[O-])c1ccc([N+](=O)[O-])cc1	14	51*	5	7	-38	24
COC(=O)C1=C(C)NC(C)=C(C(=O)OCC(C)C)C1c1ccccc1[N+](=O)[O-] (stereo not given)	25	83*	55	11	-1	58*
Cc1ccc(S(=O)(=O)NC[C@H]2CC[C@H]3[C@H](CN3Cc3cc(F)ccc3F)O2)cc1	·	·	·	5	·	·
O=C(C[C@H]1C=C[C@@H](NC(=O)C2CC2)[C@@H](CO)O1)Nc1nccs1	·	·	1	-4	·	·
CCC(=O)OC1(C(=O)CCl)[C@@H](C)C[C@H]2[C@@H]3CCC4=CC(=O)C=C[C@]4(C)[C@@]3(F)[C@@H](O)C[C@@]21C (stereo not given in full)	26	76*	-16	-9	-7	18
CCOc1ccc(C(=O)Cc2ccccc2)cc1	-238	18	-175	-99	-20	·
CN1C(=O)C2(NCCc3c2[nH]c2ccccc32)c2ccccc21 (stereo not given)	28	4	·	·	2	·
CN(C)CCCNC(=O)C[C@H]1CC[C@@H]2[C@H](COc3ccc(NC(=O)c4ccccc4F)cc3C(=O)N2C)O1	·	·	-33	-25	·	·
Oc1ccc(C[C@H]2CNC(=S)N2CC2CCCN2C[C@H](Cc2ccccc2)N2C[C@H](Cc3ccc(O)cc3)N(CC3CCCCCC3)C2=S)cc1 (stereo not given in full)	-37	58*	73*	19	-24	42*
Cc1cccc(N2CCN(C(=O)c3ccc(S(=O)(=O)N(C)c4ccccc4)cc3)CC2)c1C	11	54*	40	18	-31	44*
Cc1ccc(-c2cccc(C(=O)NCc3ccccc3)n2)c2ccccc12	2	53*	0	7	-13	31
C[C@H]1CN([C@@H](C)CO)S(=O)(=O)c2ccc(C#CC(C)(C)O)cc2O[C@@H]1CN(C)C(=O)C1CC1	·	·	·	4	·	·
O=c1c2ccccc2nnn1CSc1ccccc1F	-117	26	-98	·	-26	·
Cc1ccc(SC2=C[C@@]3(O)CC[C@@H](O)[C@@](Sc4ccc(C)cc4)(C2=O)[C@H]3O)cc1	26	·	6	-5	·	·
SMILES	HIF-2a inh	CF NFkB inh	PAX8 reporter	EWS-Fli block	KKLEB tox	CF NFkB inh conf
CCOC(=O)c1c(NC(=O)c2ccccc2N(C)S(=O)(=O)c2ccccc2)sc2c1CCCC2	12	20	28	?	-2	·
O=C(C[C@@H]1CC[C@H]2[C@@H](COC[C@H](O)CN2Cc2ccc(Cl)cc2)O1)NCCc1ccccc1	·	·	30	15	·	·
C[C@@H]1CCCCO[C@@H](CN(C)C(=O)Nc2ccc(C(F)(F)F)cc2)[C@H](C)CN([C@@H](C)CO)C(=O)c2cc(NC(=O)c3ccncc3)ccc2O1	·	·	28	9	·	·
CC(=O)N(C)C[C@@H]1Oc2ncc(-c3cccc(C#N)c3)cc2C(=O)N([C@@H](C)CO)C[C@@H]1C	·	·	5	-12	·	·
CNC[C@@H]1Oc2cc(C#Cc3ccc(F)cc3)ccc2S(=O)(=O)N([C@H](C)CO)C[C@H]1C	·	·	33	11	·	·
O=C(C[C@@H]1CC[C@@H]2[C@H](COC[C@H](O)CN2Cc2ccc(Oc3ccccc3)cc2)O1)N1CCCCC1	·	·	7	14	·	·
CCC(COC)Oc1cc(NCc2ccccc2)c2ncn(C(C)C)c2c1 (stereo not given)	12	66*	70*	4	-15	20
c1cncc(CNc2ncnc3ccc(-c4ccc5c(c4)OCO5)cc23)c1	24	36	-15	-11	-2	29
Cc1ccc(Cc2cnc(NC(=O)/C(C#N)=C/c3ccc(-c4ccccc4[N+](=O)[O-])o3)s2)cc1	10	52*	·	·	-50	-2
COc1ccc2c3c([nH]c2c1)[C@H](CO)N(Cc1ccccc1)CC31CCN(CC2CC2)CC1	·	·	·	5	·	·
CCC(C)Oc1cc(-c2ccnc(Nc3cccc(Cl)c3)n2)ccn1 (stereo not given)	11	99*	-84	25	-42	105*
Cc1ccc(CNc2ncnc(N)c2[N+](=O)[O-])cc1	-29	63*	-76	-19	-10	66*
C[C@H]1CN([C@@H](C)CO)C(=O)c2ccccc2-c2ccccc2CO[C@@H]1CN(C)C(=O)Nc1ccc(-c2ccccc2)cc1	·	·	1	-1	·	·
CCCC(=O)O[C@]1(C(=O)CCl)[C@@H](C)C[C@H]2[C@@H]3CCC4=CC(=O)C=C[C@]4(C)[C@@]3(F)C(=O)C[C@@]21C	31	91*	-27	7	-3	2
COc1ccccc1C#Cc1ccc([C@@H]2[C@@H](CO)N3CCCCN(S(C)(=O)=O)C[C@H]23)cc1	·	·	19	1	·	·
O=C(NCc1cccnc1)c1ccc(Cn2c(=S)[nH]c3ccc(Br)cc3c2=O)cc1	11	52*	-8	4	-42	38
CCOC(=O)C1CCN(c2cc3c(cc2NC(=O)c2ccc(OC)c(OC)c2)n(C)c(=O)n3C)CC1	-9	54*	-6	·	9	23
